Measured values: PubChem BioAssay AID602365 (National Center for Advancing Translational Sciences (NCATS), 2012)
Inconclusive results are not listed. Activity calls are given as the source filed them. Calls follow the shape of the dose curve; as a rule, active = well fitted inhibition curve with a large enough effect; inconclusive = small, poorly fitted or top-dose-only effect; inactive = flat fitted curve, though single readings scatter.

What follows are compounds tested against Luciferin 4-monooxygenase (Photinus pyralis) (UniProt P08659) (assay: FLuc inhibitory activity for the follow-up compounds in a biochemical assay with 1mM D-luciferin). Settings: purified FLuc, luminescence; series mostly up to 57.5 µM.
Description: NCGC Assay Overview: Firefly (Photinus pyralis) luciferase is one of the most commonly used transcriptional reporters. It is considered one of the more dynamically responsive reporters - that is, responsive to changes in reporter transcription - as it requires no post-translational modifications and is enzymatically active directly after protein synthesis (Wood, 1998). With no endogenous expression in mammalian cells and without the requirement of external excitation, it offers very little background signal, thus generally providing excellent signal to background for most assays. Previous profiling work to determine the prevalence of compounds that affect FLuc enzymatic activity (PubChem AID 411) identified that ~3% of the MLSMR library (then at ~72K) inhibited FLuc. […] Of the compounds identified in this profile that inhibited FLuc, 151 compounds were selected for further analysis, in an effort to better understand their mode of inhibiting FLuc. The assay described here was to determine the activity of the compounds in a FLuc assay that contained a KM concentration of ATP and a high concentration (1mM) of D-luciferin.
NCGC Assay Protocol Summary: Reagents: 50mM Tris acetate, pH 7.5; 10mM Mg acetate; 1mM D-luciferin (Sigma #L9504); 10uM ATP; 0.01% Tween-20; 0.05% BSA; 10nM P. pyralis luciferase (Sigma #L9506) Control compounds used were two known firefly luciferase inhibitors (3-(5-(3-chlorophenyl)-1,2,4-oxadiazol-3-yl)benzoic acid and 5-(2-fluorophenyl)-3-phenyl-1,2,4-oxadiazole), and DMSO. Three microliters containing firefly luciferase substrates in buffer (final concentrations: 50mM Tris acetate, pH 7.5, 10mM Mg acetate, 0.01% Tween-20, 0.05% BSA, 1mM D-luciferin, 10uM ATP) are dispensed into each well of a Greiner white, solid-bottom 1536-well format plate using a flying reagent dispenser (FRD). These assay plates were then treated with 23nL of compound or DMSO using a Kalypsys pin tool, which allows for delivery of a 12-point intraplate titration of each compound to the assay plate (quantitative HTS), with a final compound concentrations ranging from approximately ~60uM to 0.3nM. One microliter of firefly luciferase in […] Tris-acetate buffer was then delivered by FRD to each well for a final enzyme concentration of 10nM. Luciferase activity was then measured using a ViewLux CCD imager (PerkinElmer), with an average exposure time of 2-30 seconds (2X binning, medium/high gain).

Sequence of Luciferin 4-monooxygenase (Photinus pyralis) (P08659 whole entry, looked up): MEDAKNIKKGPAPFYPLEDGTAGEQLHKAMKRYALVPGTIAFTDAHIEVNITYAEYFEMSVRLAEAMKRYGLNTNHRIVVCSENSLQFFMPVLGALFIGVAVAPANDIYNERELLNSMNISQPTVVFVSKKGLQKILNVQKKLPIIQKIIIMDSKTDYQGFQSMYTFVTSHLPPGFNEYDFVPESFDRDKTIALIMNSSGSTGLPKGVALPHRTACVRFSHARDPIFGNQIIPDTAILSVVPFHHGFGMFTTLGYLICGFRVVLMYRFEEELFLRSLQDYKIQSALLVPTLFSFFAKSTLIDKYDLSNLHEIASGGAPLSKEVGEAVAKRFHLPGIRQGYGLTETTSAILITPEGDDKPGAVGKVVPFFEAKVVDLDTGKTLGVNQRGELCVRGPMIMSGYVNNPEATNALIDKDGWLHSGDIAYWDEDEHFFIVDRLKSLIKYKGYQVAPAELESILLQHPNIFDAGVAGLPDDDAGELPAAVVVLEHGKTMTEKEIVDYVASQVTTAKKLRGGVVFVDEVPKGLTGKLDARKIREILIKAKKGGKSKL

Q: How did the Potency turn out when O=C(O)c1cccc(NC(=O)c2cccc(S(=O)(=O)N3CCc4ccccc4C3)c2)c1 was run?
A: inactive

Q: Which Potency does the source give for CCn1c(C)nc2cc(-c3nc4n(n3)Cc3ccccc3-4)ccc21 here?
A: 0.163 µM (active)

Q: Which Potency does the source give for CCOc1ccc2nc(NC(=O)Cc3cccs3)sc2c1 here?
A: 18.3 µM (active)

Q: For O=C(Nc1ccccc1C(=O)O)c1ccc(Cl)c(S(=O)(=O)N2CCOCC2)c1, which Potency is on record?
A: 18.3 µM (active)

Q: O=C(Cc1ccc(Cl)cc1)Nc1cccc(C(=O)Nc2ccccc2C(=O)O)c1 was tested. Which Potency did it give?
A: 36.6 µM (active)

Q: For COc1ccccc1C(=O)Nc1ccc(C(=O)O)cc1, which Potency is on record?
A: inactive

Q: With Nc1ccccc1-c1nc2ccccc2s1 as the compound, how does the Potency read?
A: 18.3 µM (active)

Q: With CC(C)(C)NC(=O)c1ccccc1-c1nc2ccccc2s1 as the compound, how does the Potency read?
A: inactive

Q: For O=C(Nc1c(Cl)cc(Cl)cc1-c1nc2ccccc2s1)c1ccc(Br)o1, which Potency is on record?
A: inactive

Q: With NC(=O)Cc1ccc2sc(-c3ccccc3)nc2c1 as the compound, how does the Potency read?
A: 13 µM (active)

Q: With O=C(Nc1ccccc1C(=O)O)c1cccc(NC(=O)c2ccco2)c1 as the compound, how does the Potency read?
A: 20.6 µM (active)

Q: How did the Potency turn out when O=C(Cc1ccccc1)Nc1ccc(C(=O)Nc2ccccc2C(=O)O)cc1 was run?
A: 20.6 µM (active)

Q: How did the Potency turn out when Cc1ccc2sc(-c3ccc(NC(=O)c4cc(-n5cnnc5)ccc4Cl)cc3)nc2c1 was run?
A: 18.3 µM (active)

Q: O=C(Nc1ccccc1C(=O)O)c1ccccc1 was tested. Which Potency did it give?
A: inactive

Q: For Cc1ccc(S(=O)(=O)N2CCN(C(=O)c3ccccc3-c3nc4ccccc4s3)CC2)c(C)c1, which Potency is on record?
A: inactive

Q: With COc1ccc(NS(=O)(=O)c2cccc(C(=O)Nc3ccccc3C(=O)O)c2)cc1 as the compound, how does the Potency read?
A: inactive

Q: With CCOc1ccc(C(=O)Nc2cccc(C(=O)O)c2)cc1Cl as the compound, how does the Potency read?
A: 6.51 µM (active)

Q: How did the Potency turn out when CCOC(=O)N1CCN(CC(=O)Nc2nc3ccc(OC)cc3s2)CC1 was run?
A: inactive

Q: With Cc1c(NC(=O)c2cccs2)cccc1-c1nc2ccccc2s1 as the compound, how does the Potency read?
A: 14.6 µM (active)

Q: CC(=O)Oc1ccc(C(=O)Nc2ccccc2C(=O)Nc2ccc(C(=O)O)cc2)cc1 was tested. Which Potency did it give?
A: 18.3 µM (active)

Q: How did the Potency turn out when O=C(O)c1cccc(NC(=O)c2ccc(Cl)c(S(=O)(=O)N3CCCCCC3)c2)c1 was run?
A: 3.26 µM (active)

Q: O=C(Nc1ccccc1C(=O)O)c1cc(S(=O)(=O)Nc2cccc(F)c2)ccc1Cl was tested. Which Potency did it give?
A: inactive

Q: Nc1ccc2nc(-c3ccc(O)cc3)sc2c1 was tested. Which Potency did it give?
A: 1.3 µM (active)

Q: With O=C(Nc1ccccc1C(=O)O)c1ccc(NC(=O)C2CCCO2)cc1 (stereo not given) as the compound, how does the Potency read?
A: 20.6 µM (active)

Q: For O=C(O)c1cccc(NC(=O)c2ccccc2NC(=O)c2ccco2)c1, which Potency is on record?
A: inactive

Q: Which Potency does the source give for CCOc1ccc2nc(NC(=O)c3cc([N+](=O)[O-])ccc3N3CCOCC3)sc2c1 here?
A: inactive

Q: For COc1cc(OC)cc(C(=O)Nc2ccccc2-c2nc3ccccc3s2)c1, which Potency is on record?
A: inactive

Q: Which Potency does the source give for O=C(Cc1ccccc1)Nc1ccccc1C(=O)Nc1ccc(C(=O)O)cc1 here?
A: inactive

Q: Which Potency does the source give for Nc1cccc(-c2nc3ccc(N)cc3s2)c1 here?
A: 2.59 µM (active)

Q: For COc1ccc(C(=O)Nc2ccccc2C(=O)Nc2ccccc2C(=O)O)cc1, which Potency is on record?
A: 1.63 µM (active)

Q: Cc1ccc(C(=O)Nc2ccccc2C(=O)O)cc1S(=O)(=O)N1CCCCCC1 was tested. Which Potency did it give?
A: 5.17 µM (active)

Q: COc1c(C)cccc1C(=O)Nc1ccc(-c2nc3ccccc3s2)c(Cl)c1 was tested. Which Potency did it give?
A: inactive

Q: How did the Potency turn out when O=S(=O)(c1ccc(-c2nc3ccccc3s2)cc1)N1CCCC1 was run?
A: inactive

Q: How did the Potency turn out when Cc1ccc(C(=O)Nc2cccc(C(=O)O)c2)cc1S(=O)(=O)N1CCCC1 was run?
A: 4.61 µM (active)

Q: How did the Potency turn out when CCOc1ccc2nc(NC(=O)c3ccccn3)sc2c1 was run?
A: 2.06 µM (active)

Q: How did the Potency turn out when COc1ccc(-c2nc3ccccc3s2)cc1NC(=O)c1ccc(F)cc1 was run?
A: inactive

Q: With Nc1ccc(-c2nc3cc(N)ccc3s2)cc1 as the compound, how does the Potency read?
A: 18.3 µM (active)

Q: Which Potency does the source give for CN(C)c1cccc(C(=O)Nc2ccc(-c3nc4ccccc4s3)cc2)c1 here?
A: 18.3 µM (active)

Q: With COc1ccc(-c2cccc(C(=O)Nc3cccc(C(=O)O)c3)c2)cc1 as the compound, how does the Potency read?
A: 18.3 µM (active)

Q: Cc1ccc(C(=O)Nc2ccc(C(=O)O)cc2)cc1S(=O)(=O)Nc1ccccc1 was tested. Which Potency did it give?
A: inactive
